# PubChem BioAssay
# Activity calls are given as the source filed them. Unless noted, how the calls were made is not given here.
# What was measured:
# [1] = tested on: Wnt5a (protein binding on small-molecule microarray); assay: small molecules binding Wnt5a protein – biophysical, small-molecule microarray, 635/667 nm fluorescence, primary screen (AID 1142); conditions: 635 nm fluorescence, higher = more signal;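 further: fluorescence read at 667 nm with signal to noise per printed feature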
# [2] = ATP-based viability of Huh7 replicon cells – cell-based, CellTiter-Glo luminescence, basal, 48 h, cytotoxicity control for HCV replication inhibitor project, primary screen (AID 1143); conditions: higher = more signal, called active from +8 up or from −8 down;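 further: Huh7 hepatoma cells carrying a hepatitis C replication reporter with no stimulus; test concentration not given here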
# [3] = Pseudomonas biofilm growth suppression – PAO1 strain, BacTiter-Glo luminescence, LB-PBS, primary screen (AID 1144); conditions: P. aeruginosa PAO1 biofilm, 12 h, higher = more signal
# [4] = basal CRE-LacZ reporter activity in PC12 – cell-based, unstimulated, primary screen (AID 1145); conditions: no forskolin, luminescence, 4.5 h, higher = more signal, called active from +8 up or from −8 down
# [5] = forskolin-driven CRE-LacZ activity in PC12 – cell-based, CRE-LacZ reporter, forskolin-stimulated, primary screen (AID 1146); conditions: luminescence, 4.5 h, higher = more signal, called active from +8 up or from −8 down;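 further: PC12 cells with 6xCRE LacZ reporter stimulated by forskolin 10 µM; beta-galactosidase reporter signal reflecting CREB driven transcription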
# [6] = target: Streptavidin (Streptomyces avidinii) (UniProt P22629); assay: compounds binding control protein streptavidin – biophysical, small-molecule microarray, 635/667 nm fluorescence, artefact control for SMM compound annotation, primary screen (AID 1147); conditions: higher = more signal;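 further: signal reflects streptavidin binding to arrayed compounds as a control protein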
# Chain of Streptavidin (Streptomyces avidinii) (P22629 whole entry, looked up): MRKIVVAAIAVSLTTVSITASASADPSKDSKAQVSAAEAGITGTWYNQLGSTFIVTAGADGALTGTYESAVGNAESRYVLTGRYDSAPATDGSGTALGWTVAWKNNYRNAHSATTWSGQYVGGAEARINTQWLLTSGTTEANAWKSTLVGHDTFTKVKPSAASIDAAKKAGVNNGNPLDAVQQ
# [7] = probe aInhba binding on compound microarray – biochemical, small-molecule microarray, 635/667 nm fluorescence, primary screen (AID 1148); conditions: higher = more signal;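 further: score merges 667nm spot fluorescence with signal-to-noise for antibody binding to printed compounds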
# [8] = target: Torsin-1A (Homo sapiens) (UniProt O14656); assay: TOR1A wild-type binding on microarray – cell lysate, small-molecule microarray, lysate, 635/667 nm, primary screen (AID 1149); conditions: COS7 hTOR1A-WT lysate, 635 nm fluorescence, higher = more signal
# Chain of Torsin-1A (Homo sapiens) (O14656 whole entry, looked up): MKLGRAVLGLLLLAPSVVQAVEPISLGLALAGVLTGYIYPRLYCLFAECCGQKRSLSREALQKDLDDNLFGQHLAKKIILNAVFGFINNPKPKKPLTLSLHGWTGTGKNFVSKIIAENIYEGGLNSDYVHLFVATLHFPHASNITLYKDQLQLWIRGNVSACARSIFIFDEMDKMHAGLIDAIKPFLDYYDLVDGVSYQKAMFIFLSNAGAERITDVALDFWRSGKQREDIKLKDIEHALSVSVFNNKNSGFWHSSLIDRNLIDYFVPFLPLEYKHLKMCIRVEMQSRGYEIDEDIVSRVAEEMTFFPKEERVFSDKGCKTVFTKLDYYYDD
# [9] = target: Torsin-1A (Homo sapiens) (UniProt O14656); assay: torsin A mutant lysate binding on microarrays – cell lysate, small-molecule microarray, COS7 lysate, 635/667 nm fluorescence, primary screen (AID 1150); conditions: COS7 hTOR1A mutant lysate, 635 nm fluorescence, higher = more signal;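 further: score pools 667 nm emission and signal to noise measuring lysate protein binding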
# [10] = tested on: Sonic hedgehog protein (Shh); assay: Sonic hedgehog microarray binding compounds – biochemical, small-molecule microarray, 635/667 nm fluorescence, primary screen (AID 1151); conditions: 635 nm fluorescence, higher = more signal;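 further: Shh protein binding to compounds spotted on small-molecule microarray slides; score combines spot fluorescence intensity with signal-to-noise across triplicate slides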
# [11] = optical density shifts of acrAB sulA E. coli – strain DRC41, OD650, 48 h, E. coli filamentation inducer project, primary screen (AID 1152); conditions: higher = more signal, called active from +8 up or from −8 down;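 further: E. coli MC1000 strain DRC41 lacking acrAB efflux pump and sulA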
# [12] = probe aLefty1 binding on compound microarray – biochemical, small-molecule microarray, 635/667 nm fluorescence, primary screen (AID 1153); conditions: higher = more signal;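 further: score merges spot fluorescence with signal-to-noise ratio from the scanned slide images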
# [13] = plasmodial surface anion channel blockers, osmotic lysis – cell-based, P. falciparum Indochina, OD700, 1 h, primary screen (AID 1154); conditions: P. falciparum Indochina infected RBC osmotic lysis, higher = more signal, called active from +8 up or from −8 down
# [14] = plasmodial surface anion channel blockers, osmotic lysis – cell-based, P. falciparum Indochina, OD700, 2 h, primary screen (AID 1155);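 further: lysis reports solute entry through the parasite surface anion channel PSAC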; conditions: P. falciparum Indochina infected erythrocytes, higher = more signal, called active from +8 up or from −8 down
# [15] = changes in parasitized red cell lysis, either direction – P. falciparum Indochina, OD700, 3 h, PSAC antagonist project, primary screen (AID 1156); conditions: P. falciparum-infected erythrocytes, osmotic lysis, higher = more signal, called active from +8 up or from −8 down
# [16] = plasmodial surface anion channel blockers, osmotic lysis – cell-based, P. falciparum Indochina, OD700, 18 h, primary screen (AID 1157); conditions: P. falciparum Indochina infected erythrocytes, osmotic lysis OD700, 18 h; higher = more signal, called active from +8 up or from −8 down
# [17] = S6 kinase pathway phospho-S6 level changes – cell-based, A549, cytoblot, luminescence, serum-stimulated, primary screen (AID 1158); conditions: 5 h, higher = more signal;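 further: serum-stimulated A549 lung adenocarcinoma cells; signal is phosphorylated S6 detected by cytoblot immunostaining with HRP secondary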
# [18] = target: NADPH oxidase 2 (Homo sapiens) (UniProt P04839); assay: compounds shifting NOX2 Amplex Red fluorescence – cell-based, HEK293-NOX2, PMA-stimulated, NOX inhibitor project, primary screen (AID 1159); conditions: 45 min, higher = more signal, called active from +8 up or from −8 down; further: test concentration not given here
# Chain of NADPH oxidase 2 (Homo sapiens) (P04839 whole entry, looked up): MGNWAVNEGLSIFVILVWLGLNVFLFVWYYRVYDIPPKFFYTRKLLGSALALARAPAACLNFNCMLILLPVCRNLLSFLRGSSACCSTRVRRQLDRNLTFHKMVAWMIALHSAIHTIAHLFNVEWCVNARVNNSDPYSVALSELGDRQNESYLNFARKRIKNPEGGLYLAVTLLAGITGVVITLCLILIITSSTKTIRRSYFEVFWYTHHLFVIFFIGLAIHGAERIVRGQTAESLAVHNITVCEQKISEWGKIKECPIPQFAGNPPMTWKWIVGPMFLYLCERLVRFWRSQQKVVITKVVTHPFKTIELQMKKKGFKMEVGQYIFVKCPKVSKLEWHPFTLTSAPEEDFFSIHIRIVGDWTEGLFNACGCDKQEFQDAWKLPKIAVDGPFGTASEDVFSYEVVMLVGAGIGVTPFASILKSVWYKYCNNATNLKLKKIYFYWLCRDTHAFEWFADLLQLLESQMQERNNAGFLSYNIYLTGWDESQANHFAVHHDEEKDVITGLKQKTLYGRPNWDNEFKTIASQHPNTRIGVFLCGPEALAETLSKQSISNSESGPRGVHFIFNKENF
# [19] = target: NADPH oxidase 4 (Homo sapiens) (UniProt Q9NPH5); assay: compounds shifting NOX4 Amplex Red fluorescence – cell-based, HEK293-NOX4, tetracycline-induced, NOX inhibitor project, primary screen (AID 1160); conditions: HEK293-NOX4, Amplex Red H2O2 fluorescence, 45 min; higher = more signal, called active from +8 up or from −8 down
# Chain of NADPH oxidase 4 (Homo sapiens) (Q9NPH5 whole entry, looked up): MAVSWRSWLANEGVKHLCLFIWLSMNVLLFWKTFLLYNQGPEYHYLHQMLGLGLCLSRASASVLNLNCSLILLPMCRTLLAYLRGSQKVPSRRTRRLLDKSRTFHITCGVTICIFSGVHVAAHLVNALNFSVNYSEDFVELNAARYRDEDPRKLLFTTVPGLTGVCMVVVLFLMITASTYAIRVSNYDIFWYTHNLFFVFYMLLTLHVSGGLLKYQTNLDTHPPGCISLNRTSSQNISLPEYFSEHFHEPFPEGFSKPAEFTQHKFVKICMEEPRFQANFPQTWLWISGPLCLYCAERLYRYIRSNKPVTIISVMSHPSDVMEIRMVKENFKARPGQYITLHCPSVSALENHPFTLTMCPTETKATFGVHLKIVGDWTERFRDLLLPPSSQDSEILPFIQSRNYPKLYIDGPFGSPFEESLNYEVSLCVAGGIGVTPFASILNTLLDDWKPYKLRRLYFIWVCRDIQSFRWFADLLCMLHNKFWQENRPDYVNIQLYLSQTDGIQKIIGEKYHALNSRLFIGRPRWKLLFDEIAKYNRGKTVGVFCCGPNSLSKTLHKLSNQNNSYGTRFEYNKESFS
# [20] = target: NADPH oxidase 5 (Homo sapiens) (UniProt Q96PH1); assay: compounds shifting NOX5 Amplex Red fluorescence – cell-based, HEK293-NOX5, NOX inhibitor project, primary screen (AID 1161); conditions: HEK293-NOX5, ionomycin, 45 min, higher = more signal
# Chain of NADPH oxidase 5 (Homo sapiens) (Q96PH1 whole entry, looked up): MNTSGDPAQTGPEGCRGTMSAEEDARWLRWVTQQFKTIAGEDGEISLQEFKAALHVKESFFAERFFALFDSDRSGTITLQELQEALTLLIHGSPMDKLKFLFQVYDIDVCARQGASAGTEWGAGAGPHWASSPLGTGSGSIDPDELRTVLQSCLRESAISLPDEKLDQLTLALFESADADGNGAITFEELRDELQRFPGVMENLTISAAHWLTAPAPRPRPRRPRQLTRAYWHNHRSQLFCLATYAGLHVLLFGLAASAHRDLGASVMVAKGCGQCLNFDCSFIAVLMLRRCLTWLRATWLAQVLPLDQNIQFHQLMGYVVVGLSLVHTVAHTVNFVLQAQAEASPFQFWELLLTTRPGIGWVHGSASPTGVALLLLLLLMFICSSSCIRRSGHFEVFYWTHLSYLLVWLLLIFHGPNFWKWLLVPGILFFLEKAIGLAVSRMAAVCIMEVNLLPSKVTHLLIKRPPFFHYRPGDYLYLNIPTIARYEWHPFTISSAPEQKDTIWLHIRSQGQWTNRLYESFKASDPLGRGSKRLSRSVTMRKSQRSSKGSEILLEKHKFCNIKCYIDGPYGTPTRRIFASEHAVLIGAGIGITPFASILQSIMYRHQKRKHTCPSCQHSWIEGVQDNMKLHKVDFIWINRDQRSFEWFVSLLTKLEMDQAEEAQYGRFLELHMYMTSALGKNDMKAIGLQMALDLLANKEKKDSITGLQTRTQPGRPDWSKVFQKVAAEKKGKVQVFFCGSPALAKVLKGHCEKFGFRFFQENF
Compound,composite z-score [1],z-score [2],z-score [3],z-score [4],z-score [5],composite z-score [6],composite z-score [7],composite z-score [8],composite z-score [9],composite z-score [10],z-score [11],composite z-score [12],z-score [13],z-score [14],z-score [15],z-score [16],z-score [17],z-score [18],z-score [19],z-score [20]
CC(C)(C)N1CC=CC23O[C@@H]4/C=C\CCCOC(=O)C4[C@H]2C(=O)N(CCCO)[C@@H]3C1=O (stereo not given in full),-0.285,0.317 (inactive),1.68 (inactive),-0.0697 (inactive),-0.764 (inactive),-0.773,-0.0112,0.585,0.645,0.941,-0.455 (inactive),0.0927,0.46 (inactive),0.223 (inactive),-0.772 (inactive),0.429 (inactive),0.0241,1.63 (inactive),0.724 (inactive),2.51
COC(=O)C(CC#Cc1ccc2c(c1)[C@]1(C(=O)N2)[C@H](c2ccccc2OCCO)N2[C@H](c3ccccc3)[C@H](c3ccccc3)OC(=O)[C@H]2[C@@H]1C(=O)N1CCc2cc(OC)c(OC)cc2C1)C(=O)OC,0.237,-3.09 (inactive),-0.888 (inactive),-0.0515 (inactive),0.509 (inactive),1.11,-0.138,0.757,0.674,1.82,0.447 (inactive),0.0215,3.28 (inactive),2.24 (inactive),2.54 (inactive),1.25 (inactive),-0.033,1.74 (inactive),1.52 (inactive),1.73
C=CCN1C(=O)[C@]2(O[C@H](CCn3cc([C@H](O)c4ccccc4)nn3)[C@@H]([Si](C)(C)c3ccc(OC)cc3)[C@@H]2C)c2cc(NC(=O)c3ccc(OC)cc3)ccc21,0.0292,-3.84 (inactive),-1.5 (inactive),1.05 (inactive),-1.54 (inactive),-0.0759,0.117,-0.68,0.0247,1.36,0.294 (inactive),0.179,5.48 (inactive),2.21 (inactive),2.59 (inactive),1.18 (inactive),-0.0732,0.51 (inactive),0.564 (inactive),-0.0881
COCCn1c(C(=O)N(C)C)cc2c1C[C@H]1CN(C(=O)c3ccccc3)[C@@](Cc3ccc(OC)cc3)(C(=O)OC)[C@@H]21,0.198,-1.27 (inactive),0.491 (inactive),0.776 (inactive),0.0711 (inactive),0.572,-0.0237,0.236,1.11,-0.472,-1.18 (inactive),0.256,5.82 (inactive),0.846 (inactive),1.36 (inactive),1.23 (inactive),-0.164,0.556 (inactive),1.43 (inactive),1.24
CN(C)C(=O)[C@]1(Cc2ccccc2)N=C(c2ccc(OCCCO)cc2)O[C@@H]1c1ccccc1CN=[N+]=[N-],0.552,-3.95 (inactive),-0.754 (inactive),-0.655 (inactive),2.45 (inactive),1.34,0.136,1.12,0.737,0.0325,0.631 (inactive),0.313,27.3 (active),17.5 (active),1.11 (inactive),2.14 (inactive),0.0358,-3.22 (inactive),-0.846 (inactive),-1.24
CC(C)NC(=O)[C@@]1(c2ccc([N+](=O)[O-])cc2)CC(=O)N(CC23CC4CC(CC(C4)C2)C3)[C@@H]1c1ccc(CO)cc1,0.821,-4.42 (inactive),-0.336 (inactive),0.362 (inactive),0.795 (inactive),0.771,1.19,1.17,1.36,1.95,-0.323 (inactive),1.56,2.3 (inactive),0.814 (inactive),1.86 (inactive),0.204 (inactive),-0.248,-0.108 (inactive),-1.02 (inactive),-0.0647
CN(C)CCCNC(=O)[C@@]1(Cc2ccccc2I)c2ccccc2C(=O)N(C2CCCCC2)[C@H]1c1ccc(CO)cc1,0.418,-5.91 (inactive),1.69 (inactive),2.12 (inactive),1.76 (inactive),1.19,0.41,0.305,0.794,0.618,-2.04 (inactive),0.482,2.37 (inactive),-0.0009 (inactive),-2.34 (inactive),-0.456 (inactive),-2.25,-9.9 (active),-4.06 (inactive),-3.65
CCOC(=O)C[C@H]1[C@H](OC(=O)c2ccccc2-c2ccccc2)[C@@H](NC(=O)C2CCCCC2)c2cc(OCCCO)ccc2N1C(=O)c1ccc2ccccc2n1,0.243,-0.911 (inactive),0.507 (inactive),4.83 (inactive),1.51 (inactive),0.155,0.222,0.237,0.133,0.897,-0.899 (inactive),-0.167,3.85 (inactive),0.192 (inactive),-0.192 (inactive),0.255 (inactive),-0.342,0.618 (inactive),1.23 (inactive),2.62
